Assay outcomes (PubChem)
EPAC2 antagonist = EPAC2 (human) antagonism | Q8WZA2 | EPAC2 GEF exchange of Rap1B-BODIPY-GDP, fluorescence | Potency, µM (top dose mostly 114 µM), for the others: at the highest dose activity, negative = inhibition, most hits filed as inhibitors | actives 0.18% (n = 360,000); note: % is set by controls: 0 for no effect and ±100 for the full control effect; nearly all actives have a fitted effect of over 45% in size
EPAC1 antag = EPAC1 (human) antagonism; actives 0.14% (n = 360,000); Potency, µM (doses to about 115 µM), inactives show at the top dose activity change, negative = inhibition, usual class: inhibitors; O95398; EPAC1 GEF assay, Rap1b-BODIPY-GDP exchange fluorescence;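 note: plate controls were vehicle for no effect and positive control for full effect; nearly all actives have a fitted effect of over 50% in size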
USP1-UAF1 inh = inhibitors of human USP1/UAF1 deubiquitinase; O94782; recombinant USP1/UAF1, Ub-Rhodamine cleavage fluorescence; Potency, µM (titrated, usually from 57.1 µM), without a hit: at the highest dose activity change, negative = inhibition, usual class: inhibitors; actives 0.23% (n = 390,000); note: % is set by controls: 0 for no effect and ±100 for the full control effect; nearly all actives have a fitted effect of over 60% in size
Target sequence (O94782 whole entry, looked up): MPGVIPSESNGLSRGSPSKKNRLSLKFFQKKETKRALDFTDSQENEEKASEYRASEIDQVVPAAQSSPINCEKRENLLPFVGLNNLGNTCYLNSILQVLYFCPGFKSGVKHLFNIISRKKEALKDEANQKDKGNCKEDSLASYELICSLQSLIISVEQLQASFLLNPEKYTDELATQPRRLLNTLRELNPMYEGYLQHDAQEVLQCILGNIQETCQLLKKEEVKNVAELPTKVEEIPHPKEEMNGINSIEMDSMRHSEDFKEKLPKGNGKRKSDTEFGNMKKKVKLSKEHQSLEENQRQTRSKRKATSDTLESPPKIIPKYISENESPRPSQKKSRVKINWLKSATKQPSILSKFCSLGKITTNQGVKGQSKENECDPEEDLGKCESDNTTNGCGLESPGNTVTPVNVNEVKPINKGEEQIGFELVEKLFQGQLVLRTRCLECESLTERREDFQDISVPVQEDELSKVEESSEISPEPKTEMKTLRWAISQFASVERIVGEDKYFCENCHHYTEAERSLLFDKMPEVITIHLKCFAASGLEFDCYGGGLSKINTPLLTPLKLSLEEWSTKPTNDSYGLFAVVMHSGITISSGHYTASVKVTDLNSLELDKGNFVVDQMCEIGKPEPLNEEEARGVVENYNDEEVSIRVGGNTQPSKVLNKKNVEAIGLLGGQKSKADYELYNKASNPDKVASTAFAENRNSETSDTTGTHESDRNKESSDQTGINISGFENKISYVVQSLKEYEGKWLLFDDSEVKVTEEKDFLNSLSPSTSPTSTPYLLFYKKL
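In this screen, compounds sit with the deubiquitinase complex (1nM) for 15 min at room temperature before Ub-Rho is added at 150nM final. Fluorescence rise is then followed for 6 reads every 60 seconds.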
EPAC1 agonist = agonists of human EPAC1 | O95398 | EPAC1 agonist qHTS, biochemical assay; response scale: 100% = response to 6.5 mM cAMP | Potency, µM (titrated, usually from 154 µM), for inactives: top-dose activation, usual class: activators | actives 0.073% (n = 360,000); note: nearly all actives have a fitted effect of over 60% in size
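Multi-concentration qHTS readout: loss of Rap1B-bound BODIPY-GDP fluorescence driven by 100 nM EPAC1 with excess GDP (50 uM), monitored kinetically at room temperature; agonist response expressed relative to 6.5 mM cAMP.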
EPAC2 agonist = EPAC2 (human) agonism; EPAC2 activation, biochemical qHTS; response scale: 100% = 6.5 mM cAMP response; Potency, µM (titrated, usually from 154 µM), for the others: at the highest dose activation, most hits filed as activators; AID 720711; actives 0.079% (n = 360,000); Q8WZA2; note: nearly all actives have a fitted effect of over 50% in size
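In this primary screen, activation is scored as increased exchange of BODIPY-GDP from Rap1B by 100 nM EPAC2, with 50 uM GDP as competitor. Signal is normalized to the 6.5 mM cAMP agonist control.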
* = called active by the depositor; ? = inconclusive; · = no result shown. Only some compounds are listed: those with a hit (about 0.49% of all), similar ones and a draw of the others. Calls come from the whole dose curve; as a rule, active = well fitted curve in the direction sought with a large enough effect; inconclusive = small, poorly fitted or top-dose-only effect, or another doubt; inactive = no such curve, though single readings can be large; an effect the other way counts as inactive or inconclusive. Potency is the fitted concentration of half-maximal effect.

SMILES	EPAC2 antagonist	EPAC1 antag	USP1-UAF1 inh	EPAC1 agonist	EPAC2 agonist
Nc1ncc(-c2ccc(-c3ccccc3)cc2F)cc1-c1ccccc1F	-3%	-20%	·	2%	9%
N#CC1=C2SCN(Cc3ccco3)CN2C(=O)CC1c1c(F)cccc1Cl (configuration not stated)	?	-14%	13µM*	1%	12%
CCCCOc1cccc(NC(=O)c2cccc(C(=O)Nc3cccc(OCCCC)c3)c2)c1	·	·	5%	·	·
COc1ccc(S(=O)(=O)N2CCCCC2)cc1NC(=O)c1c(F)cccc1Cl	-14%	56µM*	0%	2%	2%
N#CC1=C2SCN(C3CCCCC3)CN2C(=O)CC1c1c(F)cccc1Cl (configuration not stated)	·	·	32µM*	·	·
COc1ccc(C(C)=O)cc1COc1ccc(F)cc1	56µM*	-30%	-10%	15%	14%
Cc1c(-c2cccc(NC(=O)Nc3ccccc3)c2)nc2ncccn12	·	·	-13%	·	·
Cn1nnnc1SCCNCc1ccc(OCc2ccccc2Cl)cc1	·	·	-13%	·	·
CC(C)(C)C(=O)c1sc2nc(-c3cccs3)cc(C(F)(F)F)c2c1N	64%	26%	1.3µM*	4%	-78%
CCn1cc(C(=O)N2CCN(c3cccc(Cl)c3)CC2)c(=O)c2cc(S(=O)(=O)N3CCOCC3)ccc21	·	·	-7%	·	·
CCOC(=O)c1sc(N2C(=O)C(O)=C(C(=O)c3ccco3)C2c2cccc([N+](=O)[O-])c2)nc1C (configuration not stated)	9%	22µM*	-24%	-9%	-14%
COc1cccc(CNC(=O)C2CCN(C(=O)N3CCOc4ccc(Cl)cc43)CC2)c1OC	·	·	0%	·	·
Nc1ccc(N2CCOCC2)c2nonc12	?	?	18µM*	0%	14%
CCCOc1ccccc1C1Oc2nc(SC)nnc2-c2ccccc2N1C(C)=O (configuration not stated)	·	·	-30%	·	·
Cc1cccn2c(=O)c(C(=O)NCc3ccccc3Cl)c(O)nc12	·	·	4%	·	·
COc1ccc(C(=O)c2nccc3cc(OC)c(OC)cc23)cc1OC	-4%	-5%	14µM*	12%	-2%
Cc1ccc(C)c(N2CCN(CCCNC(=O)Cn3c(-c4cccs4)cc4ccccc43)CC2)c1	·	·	-20%	·	·
Cc1cc(C)c(S(=O)(=O)NCC(c2cccs2)S(=O)(=O)c2ccccc2)c(C)c1 (configuration not stated)	·	·	-21%	·	·
Cc1oc2ccc(O)c(CN(C)Cc3ccccc3)c2c1C(=O)Nc1cccc(C(F)(F)F)c1	·	·	-13%	·	·
Cc1cccn2c(=O)c(C(=O)N3CCN(c4ccc(Cl)cc4)CC3)cnc12	·	·	-26%	·	·
COc1cc(/C=C2\C(=O)N(c3ccc(NC(C)=O)cc3)N=C2c2ccccc2)ccc1O	19%	-12%	-11%	11%	12%
O=C(O)CC/C(=C\c1ccc(N2CCCC2)c([N+](=O)[O-])c1)c1nc2ccccc2s1	19%	45µM*	-25%	89µM*	-5%
CCSc1nnc(-c2sc3nnc(-c4ccccc4)c(-c4ccccc4)c3c2N)o1	168%	-11%	18µM*	2%	100µM*
COc1cccc(CNC(=O)C2CCCN(S(=O)(=O)c3ccc4c(ccn4C)c3)C2)c1OC (configuration not stated)	·	·	-23%	·	·
COc1ccc(C(=O)/C=C/c2ccc(OC)c(COc3ccc(F)cc3)c2)cc1	-2%	-12%	?	14%	11%
SMILES	EPAC2 antagonist	EPAC1 antag	USP1-UAF1 inh	EPAC1 agonist	EPAC2 agonist
O=C(Nc1nc2ccccc2s1)c1cccc(S(=O)(=O)N2CCc3ccccc32)c1	-5%	-16%	-19%	14%	3%
CC1OC(CC(=O)O)CC2=C1C(=O)c1c(O)cccc1C2=O (configuration not stated)	?	?	11µM*	-13%	9%
Cc1ccc(NC(=O)c2cccc3c(=O)c4c([nH]c23)CCCC4)c(C)c1	·	·	-15%	·	·
Nc1nnc2c(n1)CCCC2	11%	7%	16µM*	5%	9%
CCOC(=O)Nc1ccc(C)cc1NC(=O)OCC	7%	5%	-14%	-4%	6%
CC1CC1c1ccc(/C=C(\C#N)C(=O)Nc2ccc(Cl)cc2)o1 (configuration not stated)	-1%	10%	-19%	100µM*	22%
COc1cc(OC)c(OC)cc1/C=C1\CC(C)C/C(=C\c2cc(OC)c(OC)cc2OC)C1=O (configuration not stated)	1%	-2%	35µM*	-3%	16%
